Counter-ions that a name gives are not always drawn.
Columns and labels:
Conditions in all cases: treatment time: 24 h
A549-ACTB-RAB5A [1] = experiment: lowest phenotypically active concentration; higher = less potent
Method in brief: (§1)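 Cells from fifteen gene-edited reporter lines (A549, HepG2 and WPMY1) were treated for 24 h at 0.3, 1, 3 or 9 µM and imaged live, four wells per condition. Features were normalised per well to solvent control wells. A condition deviated if ≥3 of 4 wells passed the 95th percentile of control Euclidean distances and was reproducible if its median replicate Pearson correlation beat the 95th percentile of non-replicates; phenotypic activity needed both.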

A549-CANX-COX4 [2] = experiment: as above
Method in brief: as §1

A549-GM130-SQSTM1 [3] = experiment: as above
Method in brief: as §1

A549-TP53BP1-CLTA [4] = experiment: as above
Method in brief: as §1

A549-TUBA1B-RELA [5] = experiment: as above
Method in brief: as §1

A549-ACTB-RAB5A [6] = experiment: phenotypically active (imaging signature differs from DMSO and reproducible) at any of 0.3-9 uM (binary (1 = active, 0 = inactive)); higher = active
Method in brief: as §1

A549-CANX-COX4 [7] = experiment: as above
Method in brief: as §1

A549-GM130-SQSTM1 [8] = experiment: as above
Method in brief: as §1

A549-TP53BP1-CLTA [9] = experiment: as above
Method in brief: as §1

A549-TUBA1B-RELA [10] = experiment: as above
Method in brief: as §1

HepG2-ACTB-RAB5A = experiment: as above
Method in brief: as §1

HepG2-CANX-COX4 = experiment: as above
Method in brief: as §1

HepG2-GM130-SQSTM1 = experiment: as above
Method in brief: as §1

HepG2-TP53BP1-CLTA = experiment: as above
Method in brief: as §1

HepG2-TUBA1B-RELA = experiment: as above
Method in brief: as §1

WPMY1-ACTB-RAB5A = experiment: as above
Method in brief: as §1

WPMY1-CANX-COX4 = experiment: as above
Method in brief: as §1

WPMY1-GM130-SQSTM1 = experiment: as above
Method in brief: as §1

WPMY1-TP53BP1-CLTA = experiment: as above
Method in brief: as §1

WPMY1-TUBA1B-RELA = experiment: as above
Method in brief: as §1

CO[C@H]1C=CC=C(C)C(=O)NC2=CC(=O)C(NCCN(C)C)=C(C[C@@H](C)C[C@H](OC)[C@H](O)[C@@H](C)C=C(C)[C@@H]1OC(N)=O)C2=O [17-DMAG hydrochloride]
active: phenotypically active (A549-ACTB-RAB5A [6]) 1 | phenotypically active (A549-CANX-COX4 [7]) 1 | phenotypically active (A549-GM130-SQSTM1 [8]) 1 | phenotypically active (A549-TP53BP1-CLTA [9]) 1 | phenotypically active (A549-TUBA1B-RELA [10]) 1 | phenotypically active (HepG2-ACTB-RAB5A) 1 | phenotypically active (HepG2-CANX-COX4) 1 | phenotypically active (HepG2-GM130-SQSTM1) 1 | phenotypically active (HepG2-TP53BP1-CLTA) 1 | phenotypically active (HepG2-TUBA1B-RELA) 1 | phenotypically active (WPMY1-ACTB-RAB5A) 1 | phenotypically active (WPMY1-CANX-COX4) 1 | phenotypically active (WPMY1-GM130-SQSTM1) 1 | phenotypically active (WPMY1-TP53BP1-CLTA) 1 | phenotypically active (WPMY1-TUBA1B-RELA) 1
≤ 0.3 µM: lowest phenotypically active concentration (A549-ACTB-RAB5A [1]) | lowest phenotypically active concentration (A549-CANX-COX4 [2]) | lowest phenotypically active concentration (A549-GM130-SQSTM1 [3]) | lowest phenotypically active concentration (A549-TP53BP1-CLTA [4]) | lowest phenotypically active concentration (A549-TUBA1B-RELA [5])

CCc1cccc(CC)c1NC(=O)N1Cc2[nH]nc(NC(=O)c3ccc(N4CCN(C)CC4)cc3)c2C1
≤ 0.3 µM: lowest phenotypically active concentration (A549-ACTB-RAB5A [1])
1 µM: lowest phenotypically active concentration (A549-GM130-SQSTM1 [3]) | lowest phenotypically active concentration (A549-TUBA1B-RELA [5])
3 µM: lowest phenotypically active concentration (A549-CANX-COX4 [2]) | lowest phenotypically active concentration (A549-TP53BP1-CLTA [4])
active: phenotypically active (A549-ACTB-RAB5A [6]) 1 | phenotypically active (A549-CANX-COX4 [7]) 1 | phenotypically active (A549-GM130-SQSTM1 [8]) 1 | phenotypically active (A549-TP53BP1-CLTA [9]) 1 | phenotypically active (A549-TUBA1B-RELA [10]) 1 | phenotypically active (HepG2-ACTB-RAB5A) 1 | phenotypically active (HepG2-CANX-COX4) 1 | phenotypically active (HepG2-GM130-SQSTM1) 1 | phenotypically active (HepG2-TP53BP1-CLTA) 1 | phenotypically active (HepG2-TUBA1B-RELA) 1 | phenotypically active (WPMY1-ACTB-RAB5A) 1 | phenotypically active (WPMY1-CANX-COX4) 1 | phenotypically active (WPMY1-GM130-SQSTM1) 1 | phenotypically active (WPMY1-TP53BP1-CLTA) 1 | phenotypically active (WPMY1-TUBA1B-RELA) 1

COc1ccc(-c2cc3c(C)nc(N)nc3n([C@H]3CC[C@H](OCCO)CC3)c2=O)cn1
≤ 0.3 µM: lowest phenotypically active concentration (A549-ACTB-RAB5A [1]) | lowest phenotypically active concentration (A549-CANX-COX4 [2]) | lowest phenotypically active concentration (A549-GM130-SQSTM1 [3]) | lowest phenotypically active concentration (A549-TP53BP1-CLTA [4]) | lowest phenotypically active concentration (A549-TUBA1B-RELA [5])
active: phenotypically active (A549-ACTB-RAB5A [6]) 1 | phenotypically active (A549-CANX-COX4 [7]) 1 | phenotypically active (A549-GM130-SQSTM1 [8]) 1 | phenotypically active (A549-TP53BP1-CLTA [9]) 1 | phenotypically active (A549-TUBA1B-RELA [10]) 1 | phenotypically active (HepG2-ACTB-RAB5A) 1 | phenotypically active (HepG2-CANX-COX4) 1 | phenotypically active (HepG2-GM130-SQSTM1) 1 | phenotypically active (HepG2-TP53BP1-CLTA) 1 | phenotypically active (HepG2-TUBA1B-RELA) 1 | phenotypically active (WPMY1-ACTB-RAB5A) 1 | phenotypically active (WPMY1-CANX-COX4) 1 | phenotypically active (WPMY1-GM130-SQSTM1) 1 | phenotypically active (WPMY1-TP53BP1-CLTA) 1 | phenotypically active (WPMY1-TUBA1B-RELA) 1

O=C(NCc1cccc(O)c1)Nc1nc(-c2ccncc2)cs1 [RKI 1447 dihydrochloride]
active: phenotypically active (A549-ACTB-RAB5A [6]) 1 | phenotypically active (A549-CANX-COX4 [7]) 1 | phenotypically active (A549-GM130-SQSTM1 [8]) 1 | phenotypically active (A549-TP53BP1-CLTA [9]) 1 | phenotypically active (A549-TUBA1B-RELA [10]) 1 | phenotypically active (HepG2-ACTB-RAB5A) 1 | phenotypically active (HepG2-CANX-COX4) 1 | phenotypically active (HepG2-GM130-SQSTM1) 1 | phenotypically active (HepG2-TP53BP1-CLTA) 1 | phenotypically active (HepG2-TUBA1B-RELA) 1 | phenotypically active (WPMY1-ACTB-RAB5A) 1 | phenotypically active (WPMY1-CANX-COX4) 1 | phenotypically active (WPMY1-GM130-SQSTM1) 1 | phenotypically active (WPMY1-TP53BP1-CLTA) 1 | phenotypically active (WPMY1-TUBA1B-RELA) 1
≤ 0.3 µM: lowest phenotypically active concentration (A549-ACTB-RAB5A [1]) | lowest phenotypically active concentration (A549-CANX-COX4 [2]) | lowest phenotypically active concentration (A549-GM130-SQSTM1 [3]) | lowest phenotypically active concentration (A549-TP53BP1-CLTA [4]) | lowest phenotypically active concentration (A549-TUBA1B-RELA [5])

Nc1ncnc2c1nc(Cl)n2C1O[C@H](CO)[C@@H](O)[C@H]1O (stereo not given in full) [8-Chloroadenosine]
1 µM: lowest phenotypically active concentration (A549-ACTB-RAB5A [1]) | lowest phenotypically active concentration (A549-CANX-COX4 [2]) | lowest phenotypically active concentration (A549-GM130-SQSTM1 [3]) | lowest phenotypically active concentration (A549-TP53BP1-CLTA [4]) | lowest phenotypically active concentration (A549-TUBA1B-RELA [5])
active: phenotypically active (A549-ACTB-RAB5A [6]) 1 | phenotypically active (A549-CANX-COX4 [7]) 1 | phenotypically active (A549-GM130-SQSTM1 [8]) 1 | phenotypically active (A549-TP53BP1-CLTA [9]) 1 | phenotypically active (A549-TUBA1B-RELA [10]) 1 | phenotypically active (HepG2-ACTB-RAB5A) 1 | phenotypically active (HepG2-CANX-COX4) 1 | phenotypically active (HepG2-GM130-SQSTM1) 1 | phenotypically active (HepG2-TP53BP1-CLTA) 1 | phenotypically active (HepG2-TUBA1B-RELA) 1 | phenotypically active (WPMY1-ACTB-RAB5A) 1 | phenotypically active (WPMY1-CANX-COX4) 1 | phenotypically active (WPMY1-GM130-SQSTM1) 1 | phenotypically active (WPMY1-TP53BP1-CLTA) 1 | phenotypically active (WPMY1-TUBA1B-RELA) 1

C[C@H]1COCCN1c1cc(C2(S(=O)(=O)C3CC3)CC2)nc(-c2ccc(NC(=S)NCCO)cc2)n1
≤ 0.3 µM: lowest phenotypically active concentration (A549-ACTB-RAB5A [1]) | lowest phenotypically active concentration (A549-CANX-COX4 [2]) | lowest phenotypically active concentration (A549-GM130-SQSTM1 [3]) | lowest phenotypically active concentration (A549-TP53BP1-CLTA [4]) | lowest phenotypically active concentration (A549-TUBA1B-RELA [5])
active: phenotypically active (A549-ACTB-RAB5A [6]) 1 | phenotypically active (A549-CANX-COX4 [7]) 1 | phenotypically active (A549-GM130-SQSTM1 [8]) 1 | phenotypically active (A549-TP53BP1-CLTA [9]) 1 | phenotypically active (A549-TUBA1B-RELA [10]) 1 | phenotypically active (HepG2-ACTB-RAB5A) 1 | phenotypically active (HepG2-CANX-COX4) 1 | phenotypically active (HepG2-GM130-SQSTM1) 1 | phenotypically active (HepG2-TP53BP1-CLTA) 1 | phenotypically active (HepG2-TUBA1B-RELA) 1 | phenotypically active (WPMY1-ACTB-RAB5A) 1 | phenotypically active (WPMY1-CANX-COX4) 1 | phenotypically active (WPMY1-GM130-SQSTM1) 1 | phenotypically active (WPMY1-TP53BP1-CLTA) 1 | phenotypically active (WPMY1-TUBA1B-RELA) 1
